esBAF inh: inhibitors of esBAF chromatin remodeling in mouse ES cells; Bmi1-luciferase knock-in reporter, 24 h; 100% = twice the neutral-well signal; reporter increase, % at 12.5 µM; actives 2% (n = 350,000); AID 602393; in the data active means activation above about 40%; inconclusive means no clear call, values can overlap the other calls;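 further: a rise in the Bmi1 reporter signal indicates esBAF inhibition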
Wnt act: Wnt/beta-catenin pathway activation. activation, % at 9.35 µM. actives 1.2% (n = 300,000). Wnt/beta-catenin reporter cell assay, activator, plate reader; in the data active means activation above about 30%, passing the limit was not always enough; inconclusive means no clear call, values can overlap the other calls
C2C12 statin: suppression of simvastatin myotoxicity. C2C12 myotubes + simvastatin, ATP luminescence, 48 h; scaled: DMSO 0, geranylgeraniol control 100. rescue of ATP level, % at 7.49 µM. actives 0.78% (n = 330,000);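 active means mean ATP rescue above about 67%, or every replicate alone reaching that limit, limit read from the data, passing the limit was not always enough; inconclusive means no clear call, values can overlap the other calls; inactive means mean under the limit and some replicate under it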;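 further: myotubes were challenged with 10 µM simvastatin during compound exposure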
MITF act: activators of MITF-driven TRPM1 promoter activity in SK-MEL-5 cells. SK-MEL-5 TRPM1-promoter luciferase, 24 h; % of positive control, neutral wells = 0. actives 0.75% (n = 300,000). activation, % at 12.5 µM. AID 588334;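 active means mean activation of at least 80% with every replicate also reaching 80%; inconclusive means mean reaches 80% but some replicate falls short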
GAA850 FXN act: increases GAA850 frataxin promoter reporter activity; AID 540364; HEK293 lucGAA850 FXN promoter luciferase reporter, 24 h; percent of 10 µM SAHA response; activation, % at 6 µM; actives 0.56% (n = 360,000);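 active means activation above the average of all compounds screened plus 3 SD, cutoff fixed separately per campaign, cut at about 7.5% in these data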
Of the large screens only hits and unclear results are named; the others gave an inactive call. In the library only some 3.3% were active in any assay of this set; here they are far more common.

O=c1c2c(nc3cc(-c4ccc(F)cc4)[nH]n13)CCC2	MITF act 87.3 (no result: esBAF inh, C2C12 statin)
COc1ccc(-c2cn(-c3ccc(C)c(C)c3)c(=S)[nH]2)cc1OC	none
COc1ccccc1Nc1nc(N)nc(-c2oc3ccccc3c2C)n1	none (no result: Wnt act, MITF act)
N#Cc1ccc(NC(=O)CCc2nc3ccccc3s2)cc1	none
C[C@H](CO)N1C[C@H](C)[C@H](CN(C)C)OCc2cn(nn2)CCCC1=O	none (no result: Wnt act, MITF act, GAA850 FXN act)
O=C(c1cc2c(ccc3ccccc32)o1)N1CCCCC1	Wnt act 38
O=C(C[C@@H]1CC[C@H]2[C@@H](COC[C@@H](O)CN2Cc2ccc(Oc3ccccc3)cc2)O1)Nc1nccs1	C2C12 statin 100.0 (no result: Wnt act, MITF act, GAA850 FXN act)
CO[C@H]1CN(C)C(=O)c2ccc(NC(=O)NC(C)C)cc2OC[C@@H](C)N(C(=O)C2CCC2)C[C@@H]1C	none (no result: Wnt act, MITF act, GAA850 FXN act)
Oc1[nH]c2ccccc2c1C=Nc1ccccc1	esBAF inh inconclusive, Wnt act 45.2, MITF act inconclusive
O=C(c1cccs1)N1CCC(c2ccccc2)C1 (configuration not stated)	Wnt act 50.7 (no result: esBAF inh, C2C12 statin)
C[C@@H](O)C#Cc1ccc([C@@H]2[C@@H](CO)N3CCCCN(C(=O)Nc4ccccc4)C[C@H]23)cc1	none (no result: Wnt act, MITF act, GAA850 FXN act)
CCC(=O)N(C)C[C@H]1Oc2ncc(C3=CCCC3)cc2C(=O)N([C@@H](C)CO)C[C@H]1C	none (no result: Wnt act, MITF act, GAA850 FXN act)
Cc1sc(NC(=O)C2CCCCC2)c(C#N)c1-c1ccccc1	esBAF inh 92.8, Wnt act 42.2
CCC1=NN(C(=O)c2ccccc2O)C(O)(c2ccccc2)C1 (configuration not stated)	esBAF inh 86.7 (no result: MITF act)
Nc1ccc(N=Nc2ccccc2)c2ccccc12	none
Cc1noc(C)c1NC(=O)N(C)C[C@H]1Oc2ccc(NC(=O)Cc3cn(C)c4ccccc34)cc2C(=O)N([C@H](C)CO)C[C@@H]1C	none (no result: Wnt act, MITF act, GAA850 FXN act)
O=C(C[C@@H]1CC[C@@H](NC(=O)Nc2ccc(F)cc2)[C@@H](CO)O1)NCc1cccc(F)c1	none (no result: Wnt act, MITF act, GAA850 FXN act)
Cc1occc1C(=O)N/N=C/C=C\c1ccccc1[N+](=O)[O-]	none (no result: esBAF inh, C2C12 statin)
O=C(C[C@@H]1CC[C@H]2[C@@H](COC[C@H](O)CN2Cc2ccccc2)O1)N[C@@H]1CCN(Cc2ccccc2)C1	none (no result: Wnt act, MITF act, GAA850 FXN act)
C[C@@H](NC(=O)C[C@@H]1C=C[C@@H](NC(=O)C2CCC2)[C@@H](CO)O1)c1ccccc1	none (no result: Wnt act, MITF act, GAA850 FXN act)
CSc1nsc(SCC(=O)Nc2ccc(OC(C)=O)cc2)n1	Wnt act 41, MITF act 89 (no result: esBAF inh, C2C12 statin)
COc1ccc(S(=O)(=O)Nc2cccc3c2O[C@H](CN(C)C(=O)Nc2ccc(F)cc2)[C@H](C)CN([C@@H](C)CO)C3=O)cc1	C2C12 statin 130 (no result: Wnt act, MITF act, GAA850 FXN act)
CC(C)C#Cc1cnc2c(c1)C(=O)N([C@@H](C)CO)C[C@H](C)[C@H](CN(C)C(=O)Cc1ccncc1)O2	none (no result: Wnt act, MITF act, GAA850 FXN act)
CCOc1ccc(N=CC2=C(O)CC(C)(C)CC2=O)cc1	esBAF inh 47.6
Cc1nn(-c2ccccc2)nc1C(=O)NN	Wnt act 36
COC(=O)c1c(-c2ccccc2)c[nH]c1C	esBAF inh 51.4
COc1ccc([C@@H]2[C@@H]3C(=O)N(C(C)(C)C)C(=O)[C@@H]3[C@]3(CC(C)C)C(=O)N(c4ccc(C(F)(F)F)cc4)C(=O)N23)cc1	none (no result: MITF act)
O=C(Nc1nc(COc2ccccc2)cs1)C1CCC1	esBAF inh 63.7, Wnt act 46.3
CCOC(=O)c1c(C)oc2c1c(C(c1ccccc1)N1CCOCC1)c(O)c1ccccc12 (configuration not stated)	esBAF inh 46.7, Wnt act 40.2
COc1cc(/C=C(\C#N)C(=O)NCC2CCCO2)ccc1O (configuration not stated)	none (no result: esBAF inh, C2C12 statin)
C[C@@H]1CCCCO[C@H](CN(C)Cc2ccc3c(c2)OCO3)[C@@H](C)CN([C@H](C)CO)C(=O)c2cc(NS(=O)(=O)c3cccs3)ccc2O1	none (no result: Wnt act, C2C12 statin, MITF act, GAA850 FXN act)
O=C(CCn1c(=O)[nH]c2ccsc2c1=O)NCCc1ccc(Cl)cc1	none
C[C@H]1CN([C@@H](C)CO)C(=O)c2ccccc2-c2ccccc2CO[C@H]1CN(C)S(=O)(=O)CC(F)(F)F	none (no result: Wnt act, MITF act, GAA850 FXN act)
CC(=O)N[C@@H]1CC[C@@H](CCNC(=O)C2CC2)O[C@@H]1CO	none (no result: Wnt act, MITF act, GAA850 FXN act)
O=C(Cn1ncc2c3ccccc3n(Cc3ccccc3)c2c1=O)N1CCN(c2ccccn2)CC1	GAA850 FXN act 18.8 (no result: Wnt act, MITF act)
CN1C(=O)S/C(=C/c2ccc(OCc3cccc(C(=O)O)c3)cc2)C1=O	Wnt act 45
CC(C)NC(=O)NCC[C@H]1CC[C@@H](NS(=O)(=O)c2ccc(-c3ccccc3)cc2)[C@@H](CO)O1	none (no result: Wnt act, MITF act, GAA850 FXN act)
CC(=O)NCC1(O)CCCC(C)C1 (configuration not stated)	Wnt act 40.8 (no result: esBAF inh, C2C12 statin)
Cc1ccc(S(=O)(=O)Nc2ccc3c(c2)C(=O)N([C@@H](C)CO)C[C@H](C)[C@H](CN(C)C(=O)CCC(F)(F)F)OCCCC[C@@H](C)O3)cc1	none (no result: Wnt act, C2C12 statin, MITF act, GAA850 FXN act)
COc1ccc(CN(C)C[C@H]2OCCCC[C@H](C)Oc3ccc(NC(=O)NC(C)C)cc3C(=O)N([C@H](C)CO)C[C@H]2C)cc1	none (no result: Wnt act, MITF act, GAA850 FXN act)
COc1cccc2cc(CC(=O)c3ccc(C)cc3C)c(=O)oc12	esBAF inh 87, MITF act 90
N#CCCN1CCN(C(=S)c2ccc(-c3ccc(Cl)cc3)o2)CC1	none
CC(C)CC#Cc1ccc2c(c1)O[C@H](CN(C)C(=O)CC1CC1)[C@H](C)CN([C@H](C)CO)S2(=O)=O	none (no result: Wnt act, MITF act, GAA850 FXN act)
CC(C)(C)n1ncc2c(=O)n(CC(=O)Nc3ccc(Cl)cc3)cnc21	none (no result: Wnt act)
Cc1csc2nc(CNC(=O)c3cccc(C(F)(F)F)c3)cn12	C2C12 statin 108.7
O=C(Nc1nc2ccccc2[nH]1)c1ccc(F)cc1	none
CCNC(=O)C[C@H]1CC[C@@H]2[C@H](COc3ccc(NC(=O)C4CCCCC4)cc3C(=O)N2C)O1	none (no result: Wnt act, MITF act, GAA850 FXN act)
CCn1c(C)c(C(C)=O)c(N2CCCCC2)nc1=S	C2C12 statin 79.0 (no result: Wnt act)
O=C1/C(=C/c2cccs2)SC(=S)N1CCC(=O)N1CCCCC1CCO (configuration not stated)	esBAF inh 59.5
COc1ccc(S(=O)(=O)N(CC(=O)N2CCCCCC2)c2ccccc2OC)cc1	C2C12 statin 99
C[C@@H]1CN([C@H](C)CO)C(=O)Cc2cc(NC(=O)c3ccncc3)ccc2O[C@@H]1CN(C)S(=O)(=O)c1cccs1	none (no result: Wnt act, MITF act, GAA850 FXN act)
COc1ccc(-c2nnc(SCc3ccccc3)n2N)cc1	MITF act 87.5 (no result: esBAF inh, C2C12 statin)
CCOC(=O)c1ccc(NC(=O)Cn2nnc3ccccc32)cc1	esBAF inh 95 (no result: MITF act)
CC(=O)Nc1cccc(NC(=O)c2cc3ccccc3o2)c1	Wnt act 50.6, MITF act inconclusive (no result: esBAF inh, C2C12 statin)
C[C@H](CO)N1C[C@H](C)[C@@H](CN(C)C)Oc2cc(C#CC3CC3)ccc2S1(=O)=O	none (no result: Wnt act, MITF act, GAA850 FXN act)
Cc1ccccc1C(=O)Oc1ccc(-c2csnn2)cc1	esBAF inh 51
CC1CCN(CCc2nc3cc(NC(=O)Nc4ccccc4)ccc3n2C)CC1	esBAF inh 44 (no result: MITF act)
CO[C@H]1CN(C)C(=O)c2ccc(NS(=O)(=O)c3ccc(Cl)cc3)cc2OC[C@@H](C)NC[C@H]1C	none (no result: Wnt act, MITF act, GAA850 FXN act)
Cc1ccc(NC(=O)N2CCc3ccccc3C2)cc1C	esBAF inh 61, Wnt act inconclusive, MITF act 95
CC(=O)c1cccc(NC(=O)c2csc3c2CCCCC3)c1	none (no result: esBAF inh, C2C12 statin)
Fc1ccccc1C1CC(c2ccco2)=Nc2ccccc2S1 (configuration not stated)	Wnt act 34.9
O=C(Nc1ccc(N2CCOCC2)c(F)c1)c1cccs1	Wnt act inconclusive, MITF act 110
COC(=O)[C@H]1[C@H](CO)[C@H]2Cn3c(ccc(-c4ccccc4OC)c3=O)[C@H]2N1C(=O)c1cccnc1	none (no result: Wnt act, MITF act, GAA850 FXN act)
O=C(C[C@@H]1CC[C@@H]2[C@H](COC[C@@H](O)CN2C(=O)Nc2cccc(F)c2)O1)NCc1ccccc1Cl	none (no result: Wnt act, MITF act, GAA850 FXN act)
Clc1ccccc1OCc1nnc(-c2ccccc2)o1	Wnt act inconclusive, MITF act 88.2 (no result: esBAF inh, C2C12 statin)
CC(=O)Nc1nc(COc2ccccc2)cs1	none (no result: Wnt act)

Source: PubChem
